Only some compounds are listed: those with a hit (about 10% of all), similar ones and a draw of the others.
hNpr1 antagonist: Natriuretic polypeptide receptor (hNpr1) antagonism - Primary qHTS. HEK293 hNpr1 GloSensor cGMP, ANP-stimulated luminescence. Potency, µM (highest dose often 46.3 µM), hits mostly inhibitors. actives 1.6% (n = 76,000). AID 1347048, 2019; calls by dose curve; note: nearly all actives have a fitted effect of over 60% in size
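Compound pre-incubated 30 min at room temperature on GloSensor-loaded HEK293 cells stably carrying hNpr1 and the pGS-40F cGMP biosensor. Stimulation uses hNppA at 0.1 nM final; luminescence is taken at baseline and 20 min post-agonist.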
NIH3T3 tox: Cytotoxic Profiling in NIH 3T3 Cell Line of Diverse Libraries Using Quantitative High-Throughput Screening. NIH 3T3 viability, CellTiter-Glo ATP luminescence, 48-72 h. Potency, µM (highest dose often 96.7 µM), most hits filed as inhibitors. actives 4.3% (n = 94,000); note: nearly all actives have a fitted effect of over 55% in size
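Cytotoxicity is measured as loss of cellular ATP: NIH 3T3 cells (400/well) are exposed to compound for 48 or 72 hr at 37 °C, then CellTiter-Glo luminescence is imaged after 10 min at room temperature.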
GPT2 inhibitor: Primary qHTS assay for inhibitors of Glutamate pyruvate transaminase 2 (GPT2); Alanine aminotransferase 2 (Homo sapiens), Q8TD30; Recombinant GPT2, coupled pyruvate oxidase/HRP Amplex Red fluorescence; Potency, µM (top dose mostly 57.7 µM), usual class: inhibitors; actives 0.25% (n = 100,000); note: nearly all actives have a fitted effect of over 60% in size
Target sequence (Q8TD30 whole entry, looked up): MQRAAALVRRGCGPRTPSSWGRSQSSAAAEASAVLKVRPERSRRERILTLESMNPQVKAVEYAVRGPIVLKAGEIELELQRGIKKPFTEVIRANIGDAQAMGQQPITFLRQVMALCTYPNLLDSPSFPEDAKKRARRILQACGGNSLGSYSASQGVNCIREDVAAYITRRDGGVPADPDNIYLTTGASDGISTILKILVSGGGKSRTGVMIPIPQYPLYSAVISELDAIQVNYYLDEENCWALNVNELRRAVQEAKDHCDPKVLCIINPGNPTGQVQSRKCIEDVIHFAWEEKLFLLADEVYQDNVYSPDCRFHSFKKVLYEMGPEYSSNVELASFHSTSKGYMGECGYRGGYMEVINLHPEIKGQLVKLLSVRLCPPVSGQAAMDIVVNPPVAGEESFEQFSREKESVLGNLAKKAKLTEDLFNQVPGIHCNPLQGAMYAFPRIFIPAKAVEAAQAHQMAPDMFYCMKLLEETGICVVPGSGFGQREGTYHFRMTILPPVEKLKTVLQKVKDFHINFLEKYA
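Recombinant GPT2 (10ng/uL) with 250uM a-KG and 2mM L-alanine, 30 min at room temperature, in HEPES pH 7.5 buffer. Pyruvate detected by pyruvate oxidase/HRP/Amplex Red fluorescence after 30 min in the dark; AOA (50uM) as positive control.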
Luciferase inh: Firefly luciferase inhibition profiling of diverse chemical library using quantitative high-throughput screening; Luciferin 4-monooxygenase (Photinus pyralis), P08659; purified P. pyralis luciferase, luminescence, biochemical; Potency, µM (highest dose often 115 µM), usual class: inhibitors; actives 2.5% (n = 76,000); AID 1347043, 2019; note: nearly all actives have a fitted effect of over 65% in size
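Purified P. pyralis luciferase (10nM final) in 50mM Tris acetate pH 7.5, 10mM Mg acetate, 0.01% Tween-20, 0.05% BSA with 10uM D-luciferin and 10uM ATP. Compounds titrated qHTS. Luminescence imaged on CCD.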
HEK cytotox: Cytotoxic Profiling in HEK 293 Cell Line of Diverse Libraries Using Quantitative High-Throughput Screening; HEK 293 viability, ATP luminescence (CellTiter-Glo), 48-72 h; Potency, µM (titrated, usually from 115 µM), usual class: inhibitors; actives 6.6% (n = 94,000); note: nearly all actives have a fitted effect of over 60% in size
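Cells seeded first (HEK 293, 250 cells/well), then compound added by pintool. Incubation ran 48 or 72 hr at 37 degree Celsius. CellTiter-Glo was added and luminescence imaged after 10 min at room temperature.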
A number is an active result; 0 = inactive; ? = inconclusive; - = no result shown. Unless noted, calls come from the whole dose curve; as a rule, active = well fitted curve in the direction sought with a large enough effect; inconclusive = small, poorly fitted or top-dose-only effect, or another doubt; inactive = no such curve, though single readings can be large; an effect the other way counts as inactive or inconclusive.

SMILES	hNpr1 antagonist	NIH3T3 tox	GPT2 inhibitor	Luciferase inh	HEK cytotox
CC(C)NC(=O)c1ccccc1OCC1CCCN(CC2=Cc3ccccc3OC2)C1 (configuration not stated)	0	?	0	0	35.5µM
COc1ccc(-c2cc(-c3ccc4cn[nH]c4c3)cn3cncc23)cn1	0	45µM	0	?	?
COc1ccc(N2CCN(C3CCCN(C/C=C/c4ccccc4OC)C3)CC2)cc1 (configuration not stated)	0	0	0	0	?
O=C(c1cc(-c2cc(Cl)cc(Cl)c2)c2cccn2n1)N1CCOCC1	-	35µM	0	-	?
O=C(NCC1(COc2cccnc2)C[C@@H](O)[C@@H](O)C1)C1CC1 (some centres not stated)	?	?	0	0	31.6µM
Cc1ccc(OCc2nc(C3CN(C(=O)C4(c5ccccc5)CC4)C3)no2)cc1	0	?	0	0	?
Cn1ccc2c(C(=O)NCCC(N)=O)nc(-c3ccccc3C(F)(F)F)cc21	0	?	0	0	?
O=C(NCc1ccco1)c1ccc2c(c1)n(Cc1ccc(F)cc1)c(=O)c1ccnn12	0	22µM	0	0	?
CCN1c2cc(C(=O)NCc3cccc(C)c3)ccc2C(=O)N2CCCCCC21 (configuration not stated)	0	?	0	0	?
O=C(c1ccc(F)cc1)N1CCC(C(=O)N2CCC(N3Cc4cccn4C3=O)CC2)CC1	-	?	0	-	0
Cc1nc2cccnc2n1CC1CCCN(C(=O)Nc2cccc(C(F)(F)F)c2)C1 (configuration not stated)	0	?	0	0	?
C=CCCOC(=O)N1CCC(=O)N(CC)C[C@H]2COc3cc(OC)ccc3[C@H]21	-	?	-	-	0
COCCNC(=O)c1ccc(-c2ccc(N3CCCCCC3)nc2)cc1	0	?	0	?	?
COc1ccccc1NC(=O)Cn1c(N(C)Cc2ccccc2)nc(C)cc1=O	0	?	0	0	?
O=S(=O)(NC[C@H]1Cn2c(-c3ccc(F)cc3)cnc2CO1)c1ccc(Cl)cc1	?	?	0	0	100µM
COC(=O)c1ccc2c(c1)nc1n2[C@@H](CNC(=O)c2ccc(Cl)cc2)COC1	0	?	0	0	?
Cc1c(F)cccc1NC(=O)Nc1cccc(-c2ccc(N3CCOCC3)nn2)c1	?	0	0	0.631µM	0
COc1ccc(CNC(=O)CNC(=O)c2cccc(-c3ccc(SC)cc3)c2)cc1OC	-	?	0	-	32µM
c1cc(-c2ccco2)cc(-c2nc(C3CCOC3)no2)c1 (configuration not stated)	0	?	0	44.7µM	0
O=C(NCC1CC1)c1cc(-c2cccc(C(F)(F)F)c2)c2cccn2n1	-	?	0	-	28µM
O=C(NCCc1ccccc1F)c1ccc2nnc(-c3cccnc3)n2c1	-	0	?	-	0
Cc1cc(=O)n(CC(=O)Nc2ccccc2F)c(-c2ccccc2)n1	0	0	0	0	0
CNc1nccc(N2CCC(CC(=O)NCc3ccccn3)CC2)n1	0	0	0	0	?
O=C(c1ccccn1)N1CCc2nc(C3CC3)nc(-c3ccc(Cl)cc3)c2C1	-	32µM	0	-	0
COc1cccc(-c2cc(C3CCN(C(=O)c4cc(C)ccc4C)CC3)[nH]n2)c1	?	?	0	0	39.8µM
SMILES	hNpr1 antagonist	NIH3T3 tox	GPT2 inhibitor	Luciferase inh	HEK cytotox
Cc1cc(=O)n(CC(=O)Nc2ccc(C)c(Cl)c2)c(N2CCN(c3ccccc3)CC2)n1	0	?	0	0	?
CN(c1cc(=O)c2ccnc(Nc3ccn(C)n3)c2o1)C1CCOCC1	0	?	0	0	0
CO[C@@](C(=O)N1CCOC[C@H]1c1ncc(-c2ccccc2)[nH]1)(c1ccccc1)C(F)(F)F	0	45µM	0	0	?
Cn1ncc2c(C(=O)NCC3CC3)cc(-c3ccc(C(F)(F)F)cc3)nc21	-	?	-	-	31.6µM
COc1ncccc1CN1CC[C@@H]2OCC(=O)N(c3ccccc3)[C@H]2CC1	0	0	0	0	?
CC(C)(C)c1ccc(C(=O)Nc2nc3c(s2)C[C@@H]2[C@](C)(CO)[C@H](O)CC[C@@]2(C)[C@@H]3CC(=O)N2CCC(C(N)=O)CC2)cc1	0	28µM	?	?	?
O=C(c1ccsc1)N1CCCC2(C1)Nc1cccnc1NC2=NC1CCCC1 (configuration not stated)	0	0	0	0	0
O=C(NC1CCCN(c2cc(-c3ccc(F)cc3)[nH]n2)C1)c1cccc(Cl)c1 (configuration not stated)	0	17.8µM	0	0	35.5µM
CN(C)C[C@@H]1CN(c2ncccn2)C[C@H]1NS(=O)(=O)Cc1ccc(F)cc1	0	0	0	0	0
COc1ccc2[nH]c(C[C@@H]3C[C@@H](C(C)C)[C@H](CNC(=O)c4cnccn4)C=C3C)nc2n1	0	100µM	0	0	63µM
COc1ccc(C(=O)N2CCCC(C(=O)N3CCC(c4nc5ncccc5[nH]4)C3)C2)cc1 (configuration not stated)	-	0	0	-	0
CC1=C[C@@H](CN)[C@H](C(C)C)C[C@H]1Cc1nc2ccc(Cl)cc2[nH]1	0	45µM	0	0	50µM
O=C(c1cc2ccccc2[nH]1)N1CCC2(CC1)CN(c1ncccn1)CC2CO (configuration not stated)	0	?	0	0	79µM
CCN1CCN(C(=O)c2cn3cc(-c4ccc(OC)cc4)sc3n2)CC1	-	?	0	-	?
Cc1nn(C)cc1C(=O)N1CCC2(CC1)CN(c1ncccn1)CC2CO (configuration not stated)	0	0	0	0	0
COc1ccc(CN2CCN(c3ccnc(C)n3)CC2CCO)c(C)c1C (configuration not stated)	0	0	0	0	?
CC1(CNc2ccccc2)COc2ccc(C(=O)NCCN3CCOCC3)cc2N1 (configuration not stated)	0	0	0	0	?
O=C(CCc1ccccc1)NCCC1CCN(C(=O)Nc2cccc(F)c2)CC1	0	0	0	0	0
CCOc1ccc(NC(=O)Cn2c(N3CCN(c4ccccc4)CC3)nc(C)cc2=O)cc1	0	0	0	0	?
CCc1ccc(NC(=O)c2ccc3c(c2)N(CC)C2CCCCN2C3=O)cc1 (configuration not stated)	0	?	0	?	25.1µM
CC1(C)[C@H](Cc2cc(CN3CCCCC3)on2)C[C@@H]1NC(=O)c1ccccc1	0	?	0	0	?

Screening results deposited in PubChem BioAssay by National Center for Advancing Translational Sciences (NCATS).
